ClpP mod – qHTS Assay for Activators of ClpP. ATP-dependent Clp protease proteolytic subunit (Bacillus subtilis (strain 168)), P80244. purified B. subtilis ClpP, FRET peptide cleavage, 20 min. Potency, µM (top dose mostly 57.5 µM), inactives show at the highest dose activity change, negative = active. 1.9% of 340,000 active. AID 651965, 2013; active = well fitted falling curve with a large enough effect; inconclusive = small, poorly fitted or top-dose-only effect; inactive = no such curve, though single readings can be large or run the other way; note: potency is the fitted concentration of half-maximal effect; the source files actives as falling curves though it sought activators and does not explain the sign; nearly all actives have a fitted effect of over 65% in size
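ClpP 10 microg/mL final, pH 8 Tris/KCl buffer with BSA, glycerol, Tween-20; compound pinned in; FRET-FV substrate; RT 20 min; Ex320/Em430; ΔFRET vs ADEP 5.8 microM, DMSO, no enzyme.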
PKM2 activator – qHTS Assay for Activators of Human Muscle isoform 2 Pyruvate Kinase | purified PKM2, Kinase-Glo ATP luminescence, activation; response scale: 0% is enzyme alone, no compound | Pyruvate kinase PKM (Homo sapiens), P14618 | Potency, µM (doses to about 57.5 µM), without a hit: at the top dose activation, actives largely listed as activators | 0.34% of 260,000 active | AID 1631, 2009; note: potency is the fitted concentration of half-maximal effect; % is set by controls: 0 for no effect and ±100 for the full control effect; nearly all actives have a fitted effect of over 55% in size
Target sequence (P14618 whole entry, looked up, canonical isoform): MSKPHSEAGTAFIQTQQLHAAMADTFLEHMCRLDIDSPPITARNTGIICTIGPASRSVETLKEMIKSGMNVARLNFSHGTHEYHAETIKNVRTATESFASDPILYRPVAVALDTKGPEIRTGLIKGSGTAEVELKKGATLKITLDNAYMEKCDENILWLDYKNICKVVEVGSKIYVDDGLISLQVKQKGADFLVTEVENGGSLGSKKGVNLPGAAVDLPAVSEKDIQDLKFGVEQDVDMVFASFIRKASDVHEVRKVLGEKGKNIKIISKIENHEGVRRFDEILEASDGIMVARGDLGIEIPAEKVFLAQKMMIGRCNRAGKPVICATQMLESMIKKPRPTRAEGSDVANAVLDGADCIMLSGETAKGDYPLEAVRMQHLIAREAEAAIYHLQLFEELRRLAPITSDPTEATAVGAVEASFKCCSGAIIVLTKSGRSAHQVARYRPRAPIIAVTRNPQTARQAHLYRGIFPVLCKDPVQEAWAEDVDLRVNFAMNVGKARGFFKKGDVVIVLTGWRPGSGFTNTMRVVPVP
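Purified hPK-M2 (>95%) run at intermediate activity with 0.1 mM ADP and 0.5 mM PEP in 50 mM imidazole pH 7.2, KCl, MgCl2; 1 h room temperature. ATP formed read by Kinase-Glo luminescence; normalized to uninhibited and no-enzyme controls.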
NPSR antag – qHTS Assay for Antagonists of the Neuropeptide S Receptor: cAMP Signal Transduction. Potency, µM (highest dose often 38.3 µM), without a hit: at the highest dose activity change, negative = inhibition, hits mostly inhibitors. AID 1461, 2008. CHO-NPSR cells, cAMP TR-FRET, antagonist mode. 1% of 220,000 active. Q6W5P4; note: potency is the fitted concentration of half-maximal effect; % is set by controls: 0 for no effect and ±100 for the full control effect; nearly all actives have a fitted effect of over 50% in size
IL-2 act – qHTS of IL-2 Activators; activation, % (series mostly up to about 46 µM); IL-2 activation reporter assay, cell-based qHTS; stimulated with anti-CD3/CD4/CD28 beads; in transgenic mouse T cells; 0.065% of 360,000 active; in the data active = activation above about 50%; inconclusive = mostly about 30% to 49%; note: 0% is about no effect
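Screening format: compound pinned onto unstimulated transgenic mouse T cells, 60 min incubation, then anti-CD3/anti-CD4/anti-CD28 bead stimulation for 18 hours at 37 degrees C, followed by EGFP and DsRed detection.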
The depositor's hits bear a star; ? = inconclusive; . = no result shown; [ ] = dose if it differs, or a comment. Shown are actives, neighbours in structure and some others; about 2% of the full set was active somewhere. Unless noted, calls come from the whole dose curve; as a rule, active = well fitted curve in the direction sought with a large enough effect; inconclusive = small, poorly fitted or top-dose-only effect, or another doubt; inactive = no such curve, though single readings can be large; an effect the other way counts as inactive or inconclusive.

SMILES	ClpP mod	PKM2 activator	NPSR antag	IL-2 act
CCn1cc([N+](=O)[O-])c(C(=O)Nc2ccn(Cc3ccccc3F)n2)n1	0%	-3%	7%[46.1 µM]	-2
O=C(NC(=S)N1CCN(CCO)CC1)C12CC3CC(CC(C3)C1)C2	.	-7%	9%	-3
Cn1cccc1C(=O)NC(=O)COC(=O)CC12CC3CC(CC(Br)(C3)C1)C2	28µM*	-4%	-10%[46.1 µM]	0
CCOCCCn1c(=N)c(C(=O)NCc2ccccc2)cc2c(=O)n3ccccc3nc21	4%	.	.	.
COc1ccc(CNC(=O)CC2C[C@H](C(=O)N3CCCCC3)[C@@]3(C)c4[nH]c5ccccc5c4CCN3C2=O)cc1OC (stereo partly drawn)	-5%	.	.	-1
c1ccc(Cn2nnc3c(N4CCCCCC4)ncnc32)cc1	-3%	3%	-17%[46.1 µM]	-1
Cc1ccc(-c2cc(-c3ccc(F)cc3)c(C#N)c(N)n2)o1	.	?	-26%	-1
COc1ccc(C2=C(C)C(=O)N(Cc3ccc(C(=O)NC(C)c4ccccc4)cc3)S2(=O)=O)cc1 (stereo not drawn)	-16%	.	.	.
CCc1nc(SCC(=O)Nc2ccc(OC)cc2[N+](=O)[O-])n[nH]1	-2%	25µM*	-5%	2
O=C(Nc1nc(-c2ccccc2)cs1)c1cccc([N+](=O)[O-])c1C(=O)O	.	-8%	25%	-1
CCOc1ccc(C(=O)NCc2cccs2)cc1	-1%	2%	-11%[46.1 µM]	2
CNC(=S)N1CCN(S(=O)(=O)c2ccc3ccccc3c2)CC1	-2%	20µM*	.	-2
CC(=O)NC(CCS(C)(=O)=O)C(=O)Nc1ccccc1Cl (stereo not drawn)	16µM*	8%	5%[46.1 µM]	0
CCOC(=O)CCSCC(=O)N1N=C(c2cccs2)CC1c1ccc(C)cc1 (stereo not drawn)	28µM*	0%	-35%	-2
CCOC(=O)c1c(C(F)(F)F)nc2ncccn12	25µM*	-4%	-3%[46.1 µM]	0
C=CCn1c(=NC(=O)c2ccc(S(=O)(=O)N3CCc4ccccc4C3)cc2)sc2cc(S(N)(=O)=O)ccc21	-2%	-1%	-10%	-6
Cc1ccc(NC(=O)CN(C)C(=O)c2ccccc2Cc2ccccc2)cc1	.	.	.	-1
Cc1cccc2[nH]c3c(N4CCC5(CC4)OCCO5)ncnc3c12	?	2%	-4%[46.1 µM]	-3
O=C(NCc1ccco1)c1ccc(-c2ccc(F)c(F)c2)c2ccoc12	35µM*	.	.	-1
COc1ccc2c(c1)c(=O)oc1cc(O)ccc12	-30%	-2%	-1%	0
CCOC(=O)C1=C(C)N=c2s/c(=C\c3ccc(OCC(=O)O)cc3)c(=O)n2C1c1ccccc1 (stereo not drawn)	1%	-1%	.	1
CCCc1c(C)nc2ccc(OC)cc2c1SCCC(=O)O	13µM*	7%	-20%	-1
CN1CCN(c2ccc(-c3ccc4ccccc4n3)cc2)CC1	.	12%	-6%	-1
COc1ccc(NC(=O)N2CCN(C(=O)C(Cc3ccc(F)cc3)NC(C)=O)CC2)cc1 (stereo not drawn)	32µM*	-1%	3%	2
CC(=O)Nc1ccc2nc(-c3cc(C)ccc3C)[nH]c2c1	4%	.	.	.
SMILES	ClpP mod	PKM2 activator	NPSR antag	IL-2 act
COc1ccc(NC(=S)N2CCc3ccccc32)cc1OC	1%	0%	.	0
COC(=O)C1CCCCN1C(=O)c1ccc2oc(Cc3ccccc3)nc2c1 (stereo not drawn)	28µM*	.	.	-3
COc1cc2c(cc1OC)CN(C(=O)CSc1nc(C)cc(C)c1C#N)CC2	-3%	-11%	-2%	0
NNC(=O)Cn1c(-c2ccccc2)cc2ccccc21	0%	3%	.	0
CCN1CCc2c(sc(N)c2C#N)C1	28µM*	5%	-2%[46.1 µM]	0
COCCCNc1oc(-c2ccc(COc3ccc(Cl)cc3)o2)nc1C#N	32µM*	.	.	.
ON(CCc1ccccn1)CCc1ccccn1	1%	.	.	0
N#C/C(=C\c1c(N2CCCCC2)nc2ccccn2c1=O)C(=O)NC1CCS(=O)(=O)C1 (stereo not drawn)	4µM*	-4%	3%	0
Clc1ccccc1-c1nnc2sc(-c3ccc4c(c3)OCO4)nn12	32µM*	11%	?	-1
